Data published in PubChem BioAssay (NCI).
The panel holds about 79,000 compounds, 15% with a hit somewhere; the sample as a whole holds those more often. The source made the active and inactive calls. Cut-off read from the data, not from the text of the source: active = growth inhibition above about 70%; inactive = the rest.

Key:
[1] = NCI Yeast Anticancer Drug Screen. Data for the rad50 strain (AID 155);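 note: 0% = growth of vehicle-only cultures of the same strain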; conditions: S. cerevisiae rad50 strain growth inhibition, hits give high values
In short: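 DNA repair mutant yeast, compound exposure, growth read-out; inhibition is taken relative to vehicle.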

[2] = NCI Yeast Anticancer Drug Screen. Data for the mec2-1 strain (AID 157); conditions: S. cerevisiae mec2-1 strain, hits give high values
In short: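 Mutant yeast (mec2-1) grown with compound; growth inhibition relative to vehicle control reported.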

[3] = NCI Yeast Anticancer Drug Screen. Data for the sgs1 mgt1 strain (AID 161);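 note: 0% = growth of cultures given vehicle only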; conditions: S. cerevisiae sgs1 mgt1 strain, hits give high values
In short: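 This yeast growth screen uses a strain with defined DNA-repair lesions; compound-treated growth is compared with vehicle-treated growth.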

[4] = NCI Yeast Anticancer Drug Screen. Data for the cln2 rad14 strain (AID 165);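 note: 0% = growth equal to vehicle treated cultures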; conditions: S. cerevisiae cln2 rad14 strain, hits give high values
In short: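 Readout is yeast growth inhibition versus vehicle-treated controls, using a strain with cln2 and rad14 alterations exposed to compound.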

[5] = NCI Yeast Anticancer Drug Screen. Data for the bub3 strain (AID 167); conditions: S. cerevisiae bub3 mutant strain, hits give high values
In short: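 In this screen, a yeast mutant lacking normal mitotic checkpoint function is challenged with compound. Relative growth versus vehicle gives the inhibition value.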

[6] = NCI Yeast Anticancer Drug Screen. Data for the mlh1 rad18 strain (AID 175); conditions: S. cerevisiae mlh1 rad18 strain growth inhibition, hits give high values
In short: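 Genetically defined yeast (DNA repair-deficient) exposed to compounds; growth inhibition determined relative to vehicle.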

[7] = at 5.0 µM (retest, dose inferred, filed as 0.5)
[8] = at 50.0 µM (retest, dose inferred, filed as 5.0)

Measured: growth inhibition

Ic1ccc2c(c1)N(c1ccccc1)c1cc(N=c3ccc4nc5ccc(I)cc5n(-c5ccccc5)c-4c3)ccc1N2
active: [1]; at 50.0 µM 81.5% | [2]; at 50.0 µM 93.6% | [3]; at 50.0 µM 76% | [4]; at 50.0 µM 91.8% | [5]; at 50.0 µM 97.3% | [6]; at 50.0 µM 93.9%
inactive: [1]; [7] -3% | [1]; [8] 15% | [2]; [7] 12% | [2]; [8] 4% | [3]; [7] -4% | [3]; [8] -13% | [4]; [7] 1% | [4]; [8] 29% | [5]; [7] -8% | [5]; [8] 11% | [6]; [7] -7% | [6]; [8] 18%

CCOC(=O)C[n+]1c(C)sc2ccccc21
inactive: [1]; [7] -4% | [1]; [8] 23% | [2]; [7] -3% | [2]; [8] 28% | [2]; at 50.0 µM 40.1% | [3]; [7] 0% | [3]; [8] 54% | [3]; at 50.0 µM 37.6% | [4]; [7] -7% | [4]; [8] 18% | [4]; at 50.0 µM 17.6% | [5]; [7] -6% | [5]; [8] 15% | [5]; at 50.0 µM 39.6% | [6]; [7] -3% | [6]; [8] 43% | [6]; at 50.0 µM 19.2%
active: [1]; at 50.0 µM 78.4%

CC1=CCC[C@@H]2C1(C)CCC(C)[C@@]2(C)CC1=CC(=O)C=CC1=O (stereo not given in full)
inactive: [1]; [7] 18% | [2]; [7] 27% | [3]; [7] 52% | [4]; [7] -12% | [5]; [7] 14% | [6]; [7] 40%
active: [1]; [8] 95% | [1]; at 50.0 µM 86.1% | [2]; [8] 96% | [2]; at 50.0 µM 89.2% | [3]; [8] 95% | [3]; at 50.0 µM 88.8% | [4]; [8] 92% | [4]; at 50.0 µM 85.5% | [5]; [8] 93% | [5]; at 50.0 µM 86.8% | [6]; [8] 92% | [6]; at 50.0 µM 87%

COC(=O)C1c2cc(C)ccc2-c2ccc(C)cc21
inactive: [1]; [7] 31% | [1]; [8] 2% | [1]; at 50.0 µM 13.6% | [2]; [7] 3% | [2]; [8] -17% | [2]; at 50.0 µM 13.3% | [3]; [7] 0% | [3]; [8] 23% | [3]; at 50.0 µM 2.95% | [4]; [7] -14% | [4]; [8] 8% | [4]; at 50.0 µM 30.2% | [5]; [7] -10% | [5]; [8] 18% | [5]; at 50.0 µM 6.75% | [6]; [7] 4% | [6]; [8] 26% | [6]; at 50.0 µM 49.5%

Cc1ccc(Nc2nc(C)c(C(/C=C/c3ccc4c(c3)OCO4)=N/Nc3ccc([N+](=O)[O-])cc3[N+](=O)[O-])s2)c([N+](=O)[O-])c1
inactive: [1]; [7] 43% | [1]; [8] 43% | [1]; at 50.0 µM 53.5% | [2]; [7] 36% | [2]; [8] 36% | [2]; at 50.0 µM 69% | [3]; [7] 37% | [3]; [8] 37% | [4]; [7] 23% | [4]; [8] 23% | [4]; at 50.0 µM 68.2% | [5]; [7] 33% | [5]; [8] 33% | [5]; at 50.0 µM 67.7% | [6]; [7] 37% | [6]; [8] 37%
active: [3]; at 50.0 µM 89.5% | [6]; at 50.0 µM 81.7%

COc1ccc(/C=C/c2ccc3ccccc3n2)cc1OC
inactive: [1]; [7] 3% | [2]; [7] 8% | [3]; [7] 3% | [4]; [7] 1% | [5]; [7] 10% | [6]; [7] -1%
active: [1]; [8] 97% | [1]; at 50.0 µM 93.8% | [2]; [8] 98% | [2]; at 50.0 µM 97% | [3]; [8] 93% | [3]; at 50.0 µM 97.5% | [4]; [8] 96% | [4]; at 50.0 µM 83.6% | [5]; [8] 98% | [5]; at 50.0 µM 95.3% | [6]; [8] 97% | [6]; at 50.0 µM 95.7%

C#CCN1CCN(C(=S)N/N=C(\C)c2ccccn2)CC1
inactive: [1]; [7] 22% | [2]; [7] 19% | [3]; [7] 20% | [4]; [7] 21% | [5]; [7] 14% | [6]; [7] 52%
active: [1]; [8] 99% | [1]; at 50.0 µM 99.5% | [2]; [8] 100% | [2]; at 50.0 µM 99.7% | [3]; [8] 100% | [3]; at 50.0 µM 99.5% | [4]; [8] 99% | [4]; at 50.0 µM 99.4% | [5]; [8] 99% | [5]; at 50.0 µM 99.3% | [6]; [8] 100% | [6]; at 50.0 µM 99.3%

CCOC(=O)Nc1ccc(SCC2COC(Cn3ccnc3)(c3ccc(Cl)cc3Cl)O2)cc1 (stereo not given)
inactive: [3]; at 50.0 µM 49.1% | [4]; [7] 60% | [6]; [7] 61%
active: [1]; [7] 89% | [1]; [8] 91% | [1]; at 50.0 µM 97% | [2]; [7] 72% | [2]; [8] 93% | [2]; at 50.0 µM 96.2% | [3]; [7] 84% | [3]; [8] 94% | [4]; [8] 90% | [4]; at 50.0 µM 98% | [5]; [7] 91% | [5]; [8] 93% | [5]; at 50.0 µM 94.5% | [6]; [8] 90% | [6]; at 50.0 µM 95.2%

COC1CC(OC(=O)c2ccccc2)C2OC(c3ccccc3)OCC2O1 (stereo not given)
inactive: [1]; [7] 3% | [1]; [8] 26% | [1]; at 50.0 µM 42.5% | [2]; [7] 2% | [2]; [8] 18% | [2]; at 50.0 µM 8.35% | [3]; [7] 1% | [3]; [8] 44% | [3]; at 50.0 µM 63.3% | [4]; [7] 7% | [4]; [8] 39% | [4]; at 50.0 µM -3.35% | [5]; [7] 24% | [5]; at 50.0 µM 15.2% | [6]; [7] 6% | [6]; [8] 36% | [6]; at 50.0 µM 6.15%
active: [5]; [8] 80%

NC1=NOC(=O)C1Cc1ccccc1 (stereo not given)
active: [4]; at 50.0 µM 76.8%
inactive: [1]; [7] -2% | [1]; [8] -1% | [1]; at 50.0 µM 2.3% | [2]; [7] 0% | [2]; [8] -4% | [2]; at 50.0 µM 8% | [3]; [7] -1% | [3]; [8] -2% | [3]; at 50.0 µM 1.8% | [4]; [7] -7% | [4]; [8] -4% | [5]; [7] 2% | [5]; [8] -3% | [5]; at 50.0 µM -6.95% | [6]; [7] -2% | [6]; [8] -2% | [6]; at 50.0 µM 15.6%
